# Results: publication PMC3315485, “Probing the Informational and Regulatory Plasticity of a Transcription Factor DNA–Binding Domain”
# Substitutions are numbered along the chain they refer to.
# Experiments:
# Assay in all cases: MITOMI; MITOMI, 295 K (22 C); buffer, salt and pH not stated in the material; high values mean tight binding
# Conditions in all cases: protein: ivt; label: fluorescent; dsDNA, one strand shown
# [1] = molecular target: T1, MarA wild type (WQR) (Escherichia coli, UniProt P0ACH5 1-127)
# T1 sequence: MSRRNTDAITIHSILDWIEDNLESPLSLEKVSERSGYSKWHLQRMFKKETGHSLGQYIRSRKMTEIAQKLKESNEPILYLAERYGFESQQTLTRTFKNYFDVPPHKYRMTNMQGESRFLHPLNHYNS
# How it was run: (§1)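 Each fluorescently labelled MarA protein variant, made by in vitro transcription and translation with the RTS E. coli HY kit plus tRNA-lys-bodipy-fl, was tested by MITOMI against 64 synthesized mar binding site variants. Protein and DNA fluorescence were read on Genepix at 295K. Association constants, measured by MITOMI, are reported for each site relative to the highest-affinity site for the same protein variant.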
# [2] = molecular target: T2, MarA RQR (Escherichia coli, UniProt P0ACH5 1-127, W40R)
# T2 sequence: T1 sequence with W40R
# How it was run: as §1
# [3] = molecular target: T3, MarA RTR (Escherichia coli, UniProt P0ACH5 1-127, W40R;Q43T)
# T3 sequence: T1 sequence with W40R, Q43T
# How it was run: as §1
# [4] = molecular target: T4, MarA SAR (Escherichia coli, UniProt P0ACH5 1-127, W40S;Q43A)
# T4 sequence: T1 sequence with W40S, Q43A
# How it was run: as §1
# [5] = molecular target: T5, MarA TRR (Escherichia coli, UniProt P0ACH5 1-127, W40T;Q43R)
# T5 sequence: T1 sequence with W40T, Q43R
# How it was run: as §1
sequence,measurement,setting,value
ATGTTTCGTTTTGCTAAAT,binding signal,[1],0.217 Ka relative to the best site of the variant
same,binding signal,[2],0.214 Ka relative to the best site of the variant
same,binding signal,[3],0.716 Ka relative to the best site of the variant
same,binding signal,[4],0.21 Ka relative to the best site of the variant
same,binding signal,[5],0.539 Ka relative to the best site of the variant
ATGACCCGTTTTGCTAAAT,binding signal,[1],0.32 Ka relative to the best site of the variant
same,binding signal,[2],0.701 Ka relative to the best site of the variant
same,binding signal,[3],0.63 Ka relative to the best site of the variant
same,binding signal,[4],0.573 Ka relative to the best site of the variant
same,binding signal,[5],0.379 Ka relative to the best site of the variant
ATGGGGCGTTTTGCTAAAT,binding signal,[1],0.307 Ka relative to the best site of the variant
same,binding signal,[2],0.11 Ka relative to the best site of the variant
same,binding signal,[3],0.167 Ka relative to the best site of the variant
same,binding signal,[4],0.429 Ka relative to the best site of the variant
same,binding signal,[5],0.451 Ka relative to the best site of the variant
ATGTACCGTTTTGCTAAAT,binding signal,[1],0.215 Ka relative to the best site of the variant
same,binding signal,[2],0.142 Ka relative to the best site of the variant
same,binding signal,[3],0.989 Ka relative to the best site of the variant
same,binding signal,[4],0.25 Ka relative to the best site of the variant
same,binding signal,[5],0.417 Ka relative to the best site of the variant
ATGCGTCGTTTTGCTAAAT,binding signal,[1],0.26 Ka relative to the best site of the variant
same,binding signal,[2],0.144 Ka relative to the best site of the variant
same,binding signal,[3],0.153 Ka relative to the best site of the variant
same,binding signal,[4],0.552 Ka relative to the best site of the variant
same,binding signal,[5],0.435 Ka relative to the best site of the variant
ATGTAACGTTTTGCTAAAT,binding signal,[1],0.345 Ka relative to the best site of the variant
same,binding signal,[2],0.135 Ka relative to the best site of the variant
same,binding signal,[3],0.514 Ka relative to the best site of the variant
same,binding signal,[4],0.232 Ka relative to the best site of the variant
same,binding signal,[5],0.492 Ka relative to the best site of the variant
ATGGGCCGTTTTGCTAAAT,binding signal,[1],0.236 Ka relative to the best site of the variant
same,binding signal,[2],0.147 Ka relative to the best site of the variant
same,binding signal,[3],0.196 Ka relative to the best site of the variant
same,binding signal,[4],0.575 Ka relative to the best site of the variant
same,binding signal,[5],0.368 Ka relative to the best site of the variant
ATGACGCGTTTTGCTAAAT,binding signal,[1],0.362 Ka relative to the best site of the variant
same,binding signal,[2],0.33 Ka relative to the best site of the variant
same,binding signal,[3],0.382 Ka relative to the best site of the variant
same,binding signal,[4],0.905 Ka relative to the best site of the variant
same,binding signal,[5],0.302 Ka relative to the best site of the variant
ATGTTCCGTTTTGCTAAAT,binding signal,[1],0.197 Ka relative to the best site of the variant
ATGAGACGTTTTGCTAAAT,binding signal,[1],0.307 Ka relative to the best site of the variant
same,binding signal,[2],0.0985 Ka relative to the best site of the variant
same,binding signal,[3],0.229 Ka relative to the best site of the variant
same,binding signal,[4],0.913 Ka relative to the best site of the variant
same,binding signal,[5],0.362 Ka relative to the best site of the variant
ATGAAGCGTTTTGCTAAAT,binding signal,[1],0.256 Ka relative to the best site of the variant
same,binding signal,[2],0.0942 Ka relative to the best site of the variant
same,binding signal,[3],0.204 Ka relative to the best site of the variant
same,binding signal,[4],0.677 Ka relative to the best site of the variant
same,binding signal,[5],0.338 Ka relative to the best site of the variant
ATGAAACGTTTTGCTAAAT,binding signal,[1],0.124 Ka relative to the best site of the variant
same,binding signal,[2],0.0424 Ka relative to the best site of the variant
same,binding signal,[3],0.323 Ka relative to the best site of the variant
same,binding signal,[4],0.852 Ka relative to the best site of the variant
same,binding signal,[5],0.36 Ka relative to the best site of the variant
ATGCAGCGTTTTGCTAAAT,binding signal,[1],0.293 Ka relative to the best site of the variant
same,binding signal,[2],0.105 Ka relative to the best site of the variant
same,binding signal,[3],0.149 Ka relative to the best site of the variant
same,binding signal,[4],0.357 Ka relative to the best site of the variant
same,binding signal,[5],0.477 Ka relative to the best site of the variant
ATGTCACGTTTTGCTAAAT,binding signal,[1],0.38 Ka relative to the best site of the variant
same,binding signal,[2],0.819 Ka relative to the best site of the variant
same,binding signal,[3],0.306 Ka relative to the best site of the variant
same,binding signal,[4],0.302 Ka relative to the best site of the variant
same,binding signal,[5],0.461 Ka relative to the best site of the variant
ATGTAGCGTTTTGCTAAAT,binding signal,[1],0.284 Ka relative to the best site of the variant
same,binding signal,[2],0.0898 Ka relative to the best site of the variant
same,binding signal,[3],0.685 Ka relative to the best site of the variant
same,binding signal,[4],0.152 Ka relative to the best site of the variant
same,binding signal,[5],0.356 Ka relative to the best site of the variant
ATGCACCGTTTTGCTAAAT,binding signal,[1],0.261 Ka relative to the best site of the variant
same,binding signal,[2],0.132 Ka relative to the best site of the variant
same,binding signal,[3],0.202 Ka relative to the best site of the variant
same,binding signal,[4],0.497 Ka relative to the best site of the variant
same,binding signal,[5],0.449 Ka relative to the best site of the variant
